Hits are enriched below; roughly 2.2% of the tested compounds scored in any of these assays.
TROY signal inh: inhibitors of TROY-driven NF-kB signaling, primary screen, Q293 LMP1-TROYcd cells, NF-kB luciferase, uHTS; actives 0.98% (n = 360,000); Q293 LMP1-TROYcd NF-kB luciferase reporter, 4 h; inhibition, % at 10 µM; AID 1347056, 2019;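 active = compounds whose plate-normalised and pattern-corrected inhibition of the luciferase reporter signal at the single screening dose is 50% or more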
LGR2 inh: inhibitors of bursicon-induced LGR2 CRE-luciferase signal, primary screen, cell-based, HEK293, CRE-luciferase reporter, bursicon stimulation; bursicon-stimulated, 4 h; actives 0.35% (n = 380,000); inhibition, % at 9.99 µM; AID 720647, 2013;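 active = drop in luminescence signal, shown as inhibition above about 50% in the replicate tests, limit read from the data, passing the limit was not always enough; inconclusive = probably only some replicates passing the limit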;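 also: agonist challenge used bursicon conditioned medium at about half maximal strength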
HSP90 inh: HSP90 inhibitors, primary screen, cell lysate, luminescence. Rabbit reticulocyte lysate, luciferase refolding luminescence, 3 h. actives 0.91% (n = 290,000). inhibition, % at 5.6 µM. AID 1789, 2009;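 active = inhibition above the screen-wide mean plus 3 SD, computed separately per campaign, cut at about 16% in these data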;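 also: 0% = DMSO wells and 100% = 60 µM geldanamycin wells; inhibitors lower the luminescence because luciferase stays unfolded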
TWEAK Fn14 block: inhibitors of TWEAK-Fn14 signaling, primary screen, luciferase reporter cells, uHTS; actives 2% (n = 360,000); TWEAK-stimulated Fn14 reporter cells, luciferase luminescence, 8 h; AID 1159606, 2016; inhibition, % at 10 µM; in the data active = inhibition above about 50%
HSP90 confirm: HSP90 inhibitors, confirmation, cell lysate, luminescence | shares compounds with HSP90 inh | rabbit reticulocyte lysate, luciferase refolding luminescence, 3 h | inhibition, % at 5.9 µM | actives 64% (n = 2,300); in the data active = inhibition above about 18%;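 also: 0% = vehicle wells and 100% = reference inhibitor wells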
FLuc counter: firefly luciferase inhibitors, HSP90 counter-screen, confirmation, artefact control for HSP90 inhibitor project, biochemical, luminescence, triplicate; shares compounds with HSP90 inh; purified native firefly luciferase; inhibition, % at 5.9 µM; actives 48% (n = 2,300);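 active = inhibition above the mean inhibition of all tested sample wells plus 3 SD, cut at about 10% in these data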;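 also: 0% = DMSO with luciferase and 100% = wells lacking luciferase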
Target sequence (P08659 whole entry, looked up): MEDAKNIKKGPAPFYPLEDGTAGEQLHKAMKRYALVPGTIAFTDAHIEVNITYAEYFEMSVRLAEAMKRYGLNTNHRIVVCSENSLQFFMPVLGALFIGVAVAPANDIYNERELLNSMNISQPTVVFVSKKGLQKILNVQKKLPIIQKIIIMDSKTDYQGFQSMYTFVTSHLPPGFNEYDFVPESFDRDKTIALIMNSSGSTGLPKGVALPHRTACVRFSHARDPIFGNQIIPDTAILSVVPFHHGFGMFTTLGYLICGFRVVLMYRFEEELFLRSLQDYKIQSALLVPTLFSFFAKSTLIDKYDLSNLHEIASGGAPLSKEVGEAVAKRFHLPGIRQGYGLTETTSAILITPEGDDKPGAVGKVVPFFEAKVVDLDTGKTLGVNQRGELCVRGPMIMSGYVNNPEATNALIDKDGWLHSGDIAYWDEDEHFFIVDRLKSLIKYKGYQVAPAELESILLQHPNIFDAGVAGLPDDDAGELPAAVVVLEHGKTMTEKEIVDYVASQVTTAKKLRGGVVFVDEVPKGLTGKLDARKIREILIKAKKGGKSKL
Active calls of the source: *; ? = inconclusive; . = not tested or not shown.

SMILES | TROY signal inh | LGR2 inh | HSP90 inh | TWEAK Fn14 block | HSP90 confirm | FLuc counter
CCCc1cc(-c2[nH]ncc2-c2ccc3c(c2)OCCCO3)c(O)cc1OC | . | . | 0.0 | . | . | .
Cc1cc(C(=O)Nc2ccc3c(c2)OCCO3)ccc1[N+](=O)[O-] | 26.0 | 59.3* | 28.4* | 62.4* | 59.3* | 51.2*
CC1=C(CC(=O)c2ccccc2)C(=O)c2ccccc2C1=O | 68.0* | . | 17.0* | 53.8* | 10.4 | -11.1
C[C@H](CO)N1C[C@H](C)[C@H](CN(C)C(=O)c2ccncc2)Oc2cc(C3=CCCCC3)ccc2S1(=O)=O | . | -3.1 | . | . | . | .
O=c1c2sc(-c3ccccc3)cc2nc2n1CCC2 | 22.1 | . | 24.2* | 74.0* | 48.4* | 32.1*
COc1ccc(-c2ccc3c(c2)O[C@@H](CN(C)C)[C@H](C)CN([C@@H](C)CO)S3(=O)=O)cc1 | . | -15.7 | . | . | . | .
CN1C(=O)C(=O)/C(=C(/O)c2ccccc2)C1c1ccc(Br)cc1 (stereo unspecified) | 5.5 | -31.0 | -3.1 | 8.1 | . | .
Cc1cccc(N2CCN(C(=O)C3CCN(S(=O)(=O)c4cccc5cccnc45)CC3)CC2C)c1 (stereo unspecified) | 3.3 | 6.1 | . | 5.3 | . | .
O=C(CCc1ccc(O)cc1)NN=Cc1ccc2c(c1)OCO2 | -24.3 | -12.9 | . | -30.4 | . | .
COc1cc2c(cc1NC(=O)c1ccccc1-c1ccccc1C(=O)O)-c1ccccc1C2 | -0.4 | 14.9 | . | 17.6 | . | .
O=C(O)c1ccc(/C=C/C(=O)c2ccc3c(c2)OCCCO3)cc1 | -28.5 | -57.5 | 51.4* | 17.2 | 65.0* | -4.4
COc1ccc(C2=NN(c3ccc(C(=O)O)cc3)C(c3ccc(OC)c(OC)c3)C2)cc1 (stereo unspecified) | 7.6 | -25.8 | 19.4* | -34.2 | 46.0* | 38.4*
Clc1ccccc1/C=C/c1nc(-c2ccccn2)no1 | 77.2* | 98.4* | 64.0* | 101.8* | 86.0* | 82.9*
O=C(Nc1ccc2[nH]ccc2c1)c1ccc(F)cc1 | -47.1 | 5.4 | 53.4* | 19.6 | 64.4* | 45.8*
CC1CCN(C(=O)c2cc(-c3ccc4c(c3)OCO4)on2)CC1 | -24.3 | -16.0 | 20.3* | 53.5* | 39.1* | 28.2*
CN(C)c1cccc(C(=O)OCc2cc(=O)oc3cc(O)ccc23)c1 | -55.5 | . | 6.3 | -4.8 | . | .
O=[N+]([O-])c1ccc(/C=C/c2ccc3ccccc3n2)cc1 | 54.5* | 54.4* | 20.7* | 60.1* | 66.5* | 53.9*
COc1cc(OC)cc(C(=O)NCC(=O)OCC(=O)Nc2cc(S(C)(=O)=O)ccc2Cl)c1 | 15.8 | 0.2 | 26.7* | -2.5 | -11.1 | -14.8
CCCn1c(C)cc(C(=O)COC(=O)c2nccnc2N)c1C | 55.9* | 31.4 | 24.9* | 71.6* | 40.0* | 57.1*
COc1ccccc1N/C=C/c1onc(C)c1[N+](=O)[O-] | 71.5* | 72.9* | 38.7* | 78.3* | 78.2* | 71.2*
Cc1ccc(C(=O)Nc2ccc3c(c2)CCC3)cc1 | 38.9 | ? | 25.4* | 71.3* | 70.9* | 67.3*
Cc1noc(C)c1NC(=O)N(C)C[C@@H]1Oc2c(NC(=O)c3cnccn3)cccc2C(=O)N([C@H](C)CO)C[C@@H]1C | . | 13.4 | . | . | . | .
CC1(C)CC(=O)C(C2C3=C(CC(C)(C)CC3=O)Oc3ccccc32)C(=O)C1 (stereo unspecified) | -1.0 | 2.1 | -0.1 | 15.3 | . | .
O=C(C[C@@H]1C[C@H]2c3cc(NC(=O)CC4CC4)ccc3O[C@H]2[C@H](CO)O1)NCCc1ccccc1 | . | 12.7 | . | . | . | .
CC(C)C(=O)Nc1ccc(-c2nc3ncccc3o2)cc1 | 19.0 | 39.1 | 17.6* | 45.8 | 25.5* | 12.8*
SMILES | TROY signal inh | LGR2 inh | HSP90 inh | TWEAK Fn14 block | HSP90 confirm | FLuc counter
C[C@@H]1CN([C@H](C)CO)C(=O)c2cc(NS(=O)(=O)c3ccccc3)ccc2O[C@@H](C)CCCCO[C@H]1CN(C)S(=O)(=O)c1ccc(F)cc1 | . | 3.0 | . | . | . | .
C=CCCc1ccc(C#N)c(SCc2c(C(=O)OCC)c3cc(OC(C)=O)c(Br)cc3n2C)n1 | 9.9 | . | 0.1 | 47.0 | . | .
COc1ccc(-n2c(C)cc(-c3csc(NC(=O)c4ccc(S(=O)(=O)N(C)C)cc4)n3)c2C)cc1 | 12.0 | -0.1 | 20.4* | -10.8 | 38.7* | -6.4
Cc1cccc(/C=N/Nc2ccc3ccccc3n2)c1 | 84.4* | 79.3* | 65.7* | 92.8* | 84.6* | 84.3*
CCOC(=O)c1ccc(-n2c(CN3CCN(CC)CC3)nc3ccc([N+](=O)[O-])cc3c2=O)cc1 | 29.6 | 1.6 | -0.8 | 14.6 | . | .
O=C(NCCN1CCOCC1)c1ccc(Cl)c(Cl)c1 | 1.7 | 3.7 | -0.1 | 1.6 | . | .
O=C(c1ccncc1)N1CC2(C1)[C@H](c1ccccc1)[C@@H](CO)N2CC1CCOCC1 | . | -17.8 | . | . | . | .
COCC#Cc1ccc([C@@H]2[C@H]3CN(C(=O)Nc4cc(F)ccc4F)CCCCN3[C@H]2CO)cc1 | . | -10.5 | . | . | . | .
CCOc1ccc(C(=O)Nc2cc(C)ccn2)cc1 | 43.7 | 64.9* | 50.1* | 76.6* | 74.6* | 57.8*
O=C([C@@H]1[C@@H](CO)[C@@H]2Cn3c(ccc(C4=CCCC4)c3=O)[C@H]1N2)N1CCCCC1 | . | -6.5 | . | . | . | .
CCOc1ccc2c(c1)C(C)=CC(C)(C)N2S(=O)(=O)c1ccc(C)cc1 | 14.5 | -3.7 | 30.3* | 35.2 | 12.2 | 4.1
COc1ccc(NC(=S)NNc2ccc(C(=O)O)cc2)cc1 | 18.9 | 13.2 | 21.0* | 58.3* | 41.9* | 38.1*
Cc1c(-c2ccccn2)c(=O)[nH]n1-c1ccc(F)cc1 | 30.0 | 29.9 | 21.7* | 50.8* | 29.6* | 4.6
Cn1c2ccccc2c(=O)c2ccc(C#CC3(N)CCCCC3)cc21 | 62.3* | 4.8 | 33.7* | 33.7 | 30.1* | 9.0
O=C(C[C@H]1C=C[C@H](NC(=O)C2CCC2)[C@@H](CO)O1)Nc1nccs1 | . | -4.6 | . | . | . | .
C[C@H](CO)N1C[C@H](C)[C@H](CN(C)C(=O)C2CCOCC2)Oc2ncc(C#Cc3cccc(F)c3)cc2C1=O | . | 1.2 | . | . | . | .
Cc1ccc(C2NC(=O)NC3=C2CCc2ccccc23)cc1 (stereo unspecified) | 68.9* | -12.1 | 22.9* | 79.4* | 51.5* | 67.3*
CC(=O)Nc1ccc(S(=O)(=O)NCCC(=O)OCc2nnc(-c3ccccc3)o2)cc1 | 17.5 | -17.0 | . | -3.8 | . | .
CCC(=O)NC[C@H]1[C@@H](c2ccc(-c3cccc(F)c3)cc2)[C@@H](CO)N1C(=O)CC | . | 0.4 | . | . | . | .
Cc1nc2cc(NC(=O)N3c4ccccc4CC3C)ccc2o1 (stereo unspecified) | -2.6 | -0.2 | -2.5 | 13.2 | . | .
O=C(CSc1nnc(SCc2ccccc2)s1)N/N=C/c1c(Cl)cccc1Cl | -33.9 | -20.6 | -0.5 | 3.1 | . | .
COc1ccc2c3c([nH]c2c1)[C@H](CO)N(Cc1nccs1)CC31CCN(C(=O)C2CCCC2)CC1 | . | 3.6 | . | . | . | .

Source: PubChem
